The results in this text go back to PubChem BioAssay AID588446 (NMMLSC, 2011).

The source made the active and inactive calls.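 Rule for the calls: active = dose fit with top-dose inhibition above 36% and EC50 error under a fifth of EC50, and EC50 under 30 µM; inactive = the rest.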

Sequence of Integrin alpha-4 (Homo sapiens) (P13612 whole entry, looked up): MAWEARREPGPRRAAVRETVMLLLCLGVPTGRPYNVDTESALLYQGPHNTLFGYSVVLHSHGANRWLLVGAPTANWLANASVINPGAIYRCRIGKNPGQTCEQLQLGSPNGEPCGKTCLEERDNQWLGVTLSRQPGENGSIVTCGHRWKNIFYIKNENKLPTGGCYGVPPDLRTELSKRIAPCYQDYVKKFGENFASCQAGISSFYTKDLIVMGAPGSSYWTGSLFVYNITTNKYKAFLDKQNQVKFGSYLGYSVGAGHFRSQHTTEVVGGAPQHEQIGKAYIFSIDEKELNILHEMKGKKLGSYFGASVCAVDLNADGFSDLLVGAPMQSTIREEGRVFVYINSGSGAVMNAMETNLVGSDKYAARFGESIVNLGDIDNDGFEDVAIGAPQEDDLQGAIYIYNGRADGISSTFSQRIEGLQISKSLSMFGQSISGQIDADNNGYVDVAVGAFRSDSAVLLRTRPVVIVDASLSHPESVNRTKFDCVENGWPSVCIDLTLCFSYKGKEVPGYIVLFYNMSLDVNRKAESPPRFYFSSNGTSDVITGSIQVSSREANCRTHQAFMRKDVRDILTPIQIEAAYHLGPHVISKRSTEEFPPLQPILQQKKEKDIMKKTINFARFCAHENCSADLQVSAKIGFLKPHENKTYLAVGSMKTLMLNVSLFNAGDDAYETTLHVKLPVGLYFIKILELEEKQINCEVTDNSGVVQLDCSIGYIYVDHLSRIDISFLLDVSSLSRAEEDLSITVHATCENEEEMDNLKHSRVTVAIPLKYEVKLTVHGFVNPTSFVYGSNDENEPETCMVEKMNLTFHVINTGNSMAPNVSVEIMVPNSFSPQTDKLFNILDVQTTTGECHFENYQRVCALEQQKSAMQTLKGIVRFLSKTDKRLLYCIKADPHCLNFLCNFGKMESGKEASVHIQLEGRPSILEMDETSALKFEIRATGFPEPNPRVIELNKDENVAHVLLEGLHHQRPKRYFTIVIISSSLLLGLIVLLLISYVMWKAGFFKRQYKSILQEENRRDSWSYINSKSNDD

This assay concerns the target Integrin alpha-4 (Homo sapiens) (UniProt P13612). Description: VLA-4 ligand competition with LDV-FITC, dose response, orthogonal assay, cell-based, plate-based, flow cytometry, set 2 (AID 588446). The note with it: cells, LDV-FITC binding displacement; series mostly up to 66.7 µM; inhibition: at the top concentration. (In flow cytometry, cells or beads pass a laser one at a time.)
`COc1ccc(C2CCCN2C(=O)c2sccc2C)cc1OC` (centres undefined): the “inhibition” value is 30.2 (inactive). Then `O=C1C2CC=CCC2C(=O)N1Cc1csc(Cc2ccccc2)n1` (centres undefined), with 12.2 (inactive); and `COc1ccc(-c2nn(Cc3ccccc3)cc2C(=O)N2CCC2)cc1`, with 7.1 (inactive).

In the case of `Cc1ccc(-c2nc(CN3C(=O)C4CC=CCC4C3=O)cs2)cc1` (centres undefined), the “inhibition” value was 36.7 (inactive).

`CSc1ccccc1OCc1cc(C(=O)N2CCCC2)no1`: the “inhibition” value is 10.1 (inactive). With `CCOCCn1c(C2CC(=O)N(c3ccccc3)C2)nc2ccccc21` (centres undefined), the “inhibition” value is 18.9 (inactive). Then `CCn1c(C2CC(=O)N(c3ccccc3OC)C2)nc2ccccc21` (centres undefined), with 29 (inactive). Turning to `COCC(=O)N1CCC2(CCCN(CCc3ccccc3)C2=O)C1` (centres undefined), the “inhibition” value is 88.4 (inactive). Then `COc1ccccc1N1CCN(CC(=O)c2ccc(F)cc2)CC1`, with 13.7 (inactive); and `Cc1cc(C(=O)N2CCCC2c2ccc3c(c2)OCCO3)sc1C` (centres undefined), with 17 (inactive); and `Cn1cc(C(=O)N2CCCC2c2nc3ccccc3s2)cn1` (centres undefined), with 18.8 (inactive). Then `COCCn1c(C2CC(=O)N(c3cccc(C)c3)C2)nc2ccccc21` (centres undefined), with -7.74 (inactive); and `CCn1c(C2CC(=O)N(CCc3ccccc3)C2)nc2ccccc21` (centres undefined), with 82.5 (inactive); and `Cc1nc2ccccc2n1CCc1noc(COc2ccccc2)n1`, with 17.5 (inactive). As for `Cc1cc(C(=O)N2CCCC2c2nc3ccccc3s2)on1` (centres undefined), the figure is 21.9 (inactive); as for `CCN1CC(c2nc3ccccc3n2CCOc2ccccc2)CC1=O` (centres undefined), 7.23 (inactive); as for `Cc1ccc(C)n1-c1ccc(C(=O)N(C)Cc2ccco2)cc1`, 38.8 (inactive). `COCCn1c(C2CC(=O)N(Cc3ccco3)C2)nc2ccccc21` (centres undefined): the “inhibition” value was 30.4 (inactive). Then `CC(=O)N(C)Cc1nc2ccccc2n1CCOc1ccc(C)cc1`, with 4.65 (inactive); and `Cc1nc(C)c(C(=O)N2CCCC2c2nc3ccccc3s2)s1` (centres undefined), with 14.2 (inactive).

Take `O=C(c1ccc(OCCN2CCCCC2)cc1)c1c(-c2ccc(O)cc2)sc2cc(O)ccc12`: the “inhibition” value was -53.4 (inactive). Then `COCCn1c(C2CC(=O)N(c3ccccc3C)C2)nc2ccccc21` (centres undefined), with -15 (inactive); and `CN1CC(c2nc3ccccc3n2CCOc2ccccc2)CC1=O` (centres undefined), with 33.1 (inactive); and `CCOc1ccccc1N1CC(c2nc3ccccc3n2C)CC1=O` (centres undefined), with 13.8 (inactive). For the compound `COc1cc(OCc2ccccc2)ccc1CN1CCN(C)CC1`, the “inhibition” value is 29.6 (inactive). Then `COc1ccccc1Cn1c(C2CC(=O)N(C)C2)nc2ccccc21` (centres undefined), with 29.8 (inactive); and `CN(Cc1ccco1)C(=O)c1ccc(-n2cnc3ccccc32)cc1`, with 20.4 (inactive). As for `Cc1oc(-c2cccs2)nc1CN1C(=O)C2CC=CCC2C1=O` (centres undefined), the figure is -24.5 (inactive); as for `CCN1CC(c2nc3ccccc3n2Cc2ccccc2)CC1=O` (centres undefined), 5.84 (inactive).
